Source: the supplement of paper PMC6555819

How the values were obtained:
Experiment in all cases: PBM binding z-score (relative to random genomic background probes); higher = stronger binding; sequences stand for … in GC…GCGATTGACAGCGTAGAATGAAGG
[1] = test system: FXR:RXRa (NR concentration 270 nM, RXRa partner concentration 90 nM)
How it was run: (§1)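 Each nuclear receptor dimer, without ligand, was incubated for 1 h on custom Agilent 4×180K protein-binding microarrays. Binding was detected with antibodies against each partner (one per run), and scanned fluorescence was regression-normalized. The binding z-scores are referenced to random human genomic background probes.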

[2] = test system: LXRa:RXRa (NR concentration 270 nM, RXRa partner concentration 90 nM)
How it was run: as §1

[3] = test system: LXRa homodimer (NR concentration 270 nM)
How it was run: as §1

[4] = test system: LXRb:RXRa (NR concentration 270 nM, RXRa partner concentration 90 nM)
How it was run: as §1

[5] = test system: LXRb homodimer (NR concentration 270 nM)
How it was run: as §1

[6] = test system: PPARa:RXRa (NR concentration 270 nM, RXRa partner concentration 90 nM)
How it was run: as §1

[7] = test system: PPARg:RXRa (NR concentration 180 nM, RXRa partner concentration 90 nM)
How it was run: as §1

[8] = test system: PPARg:RXRa 270nM:90nM, anti-RXR (NR concentration 270 nM, RXRa partner concentration 90 nM)
How it was run: as §1

[9] = test system: PPARg:RXRa 30nM:10nM, anti-RXR (NR concentration 30 nM, RXRa partner concentration 10 nM)
How it was run: as §1

[10] = test system: PPARg:RXRa 90nM:30nM, anti-RXR (NR concentration 90 nM, RXRa partner concentration 30 nM)
How it was run: as §1

CAAACTAGGTCACGTAAGGTCAAAGTCGAATGAC
PBM binding z-score [1]: 6.98 | PBM binding z-score [2]: 8.26 | PBM binding z-score [3]: 7.28 | PBM binding z-score [4]: 7.56 | PBM binding z-score [5]: 2.27 | PBM binding z-score [6]: 6.49 | PBM binding z-score [7]: 10.1 | PBM binding z-score [8]: 8.07 | PBM binding z-score [9]: 6.4 | PBM binding z-score [10]: 8.05

TCTGCTAGGTCAGTTGGTCAGCTGACGAGCTGCC
PBM binding z-score [1]: 0.985 | PBM binding z-score [2]: 0.585 | PBM binding z-score [3]: -0.512 | PBM binding z-score [4]: 0.147 | PBM binding z-score [5]: 0.278 | PBM binding z-score [6]: 1.34 | PBM binding z-score [7]: 0.32 | PBM binding z-score [8]: 1.68 | PBM binding z-score [9]: 1.08 | PBM binding z-score [10]: 0.992

CGTCCAAGGTCAGCAGGTCAGGGAAAGCGACGTG
PBM binding z-score [1]: 5.75 | PBM binding z-score [2]: 3.75 | PBM binding z-score [3]: 0.358 | PBM binding z-score [4]: 3.11 | PBM binding z-score [5]: -0.252 | PBM binding z-score [6]: 4.79 | PBM binding z-score [7]: 4.23 | PBM binding z-score [8]: 4.7 | PBM binding z-score [9]: 1.38 | PBM binding z-score [10]: 3.21

ATATGTAGGTTAGCTGGGGTCATTCATACTAGGC
PBM binding z-score [1]: 4.61 | PBM binding z-score [2]: 5.73 | PBM binding z-score [3]: 3.67 | PBM binding z-score [4]: 5.14 | PBM binding z-score [5]: 1.97 | PBM binding z-score [6]: 5.1 | PBM binding z-score [7]: 5.98 | PBM binding z-score [8]: 5.23 | PBM binding z-score [9]: 3.12 | PBM binding z-score [10]: 4.83

CGTCCCAGGTCAAGGTCAGTGAAAGAGACTCGAA
PBM binding z-score [1]: 6.02 | PBM binding z-score [2]: 4.67 | PBM binding z-score [3]: 1.45 | PBM binding z-score [4]: 3.68 | PBM binding z-score [5]: 0.553 | PBM binding z-score [6]: 5 | PBM binding z-score [7]: 4.32 | PBM binding z-score [8]: 4.51 | PBM binding z-score [9]: 1.14 | PBM binding z-score [10]: 3.02

ACTAACAGGCCAAGTTTGGGTCACTCAAACAAAG
PBM binding z-score [1]: 0.517 | PBM binding z-score [2]: 0.251 | PBM binding z-score [3]: -0.258 | PBM binding z-score [4]: 0.977 | PBM binding z-score [5]: 0.105 | PBM binding z-score [6]: 1.45 | PBM binding z-score [7]: 0.241 | PBM binding z-score [8]: 0.254 | PBM binding z-score [9]: -0.0822 | PBM binding z-score [10]: 0.083

AGTCAAAGTTCAGGACGAGGTAAGGTAAAGCACG
PBM binding z-score [1]: 4.31 | PBM binding z-score [2]: 3.87 | PBM binding z-score [3]: 1.46 | PBM binding z-score [4]: 1.95 | PBM binding z-score [5]: 0.293 | PBM binding z-score [6]: 3.46 | PBM binding z-score [7]: 4.39 | PBM binding z-score [8]: 5.12 | PBM binding z-score [9]: 2.13 | PBM binding z-score [10]: 4.27

ATCTAAAGGTCGAGGTGAGTATAGAGAAAGGGAA
PBM binding z-score [1]: 4.67 | PBM binding z-score [2]: 4.45 | PBM binding z-score [3]: 0.751 | PBM binding z-score [4]: 3.06 | PBM binding z-score [5]: 1.17 | PBM binding z-score [6]: 4.61 | PBM binding z-score [7]: 3.83 | PBM binding z-score [8]: 4.02 | PBM binding z-score [9]: 1.72 | PBM binding z-score [10]: 3.16

CATACAGGGTCAGCTAGGCCAGAGTCGGGACGGC
PBM binding z-score [1]: 4.49 | PBM binding z-score [2]: 3.06 | PBM binding z-score [3]: -0.0518 | PBM binding z-score [4]: 1.97 | PBM binding z-score [5]: 0.537 | PBM binding z-score [6]: 4.21 | PBM binding z-score [7]: 3.11 | PBM binding z-score [8]: 3.03 | PBM binding z-score [9]: 0.551 | PBM binding z-score [10]: 1.92

CCTGCTAGGTCAGTGGTCAGCTAAAGCAGCTCGC
PBM binding z-score [1]: 0.953 | PBM binding z-score [2]: 0.472 | PBM binding z-score [3]: -0.482 | PBM binding z-score [4]: 0.299 | PBM binding z-score [5]: -0.638 | PBM binding z-score [6]: 1.39 | PBM binding z-score [7]: 1.53 | PBM binding z-score [8]: 2.58 | PBM binding z-score [9]: 0.178 | PBM binding z-score [10]: 1.59

CCTACTGGGTCAAAAAGGTCATTGATGCCGATAA
PBM binding z-score [1]: 5.59 | PBM binding z-score [2]: 5.57 | PBM binding z-score [3]: 4.15 | PBM binding z-score [4]: 5.29 | PBM binding z-score [5]: 1.01 | PBM binding z-score [6]: 5.73 | PBM binding z-score [7]: 7 | PBM binding z-score [8]: 6.52 | PBM binding z-score [9]: 4.03 | PBM binding z-score [10]: 5.73

CGAACGAGGGCATGATTTGATAGCAAATGCCGAT
PBM binding z-score [1]: 0.047 | PBM binding z-score [2]: -0.148 | PBM binding z-score [3]: -0.301 | PBM binding z-score [4]: -0.0288 | PBM binding z-score [5]: -0.66 | PBM binding z-score [6]: 0.783 | PBM binding z-score [7]: 0.992 | PBM binding z-score [8]: 0.441 | PBM binding z-score [9]: 0.141 | PBM binding z-score [10]: 0.0789

TCATATAGGTAATACACGTGAAAGTCGGCATCTA
PBM binding z-score [1]: 1.26 | PBM binding z-score [2]: 0.929 | PBM binding z-score [3]: 0.413 | PBM binding z-score [4]: 1.06 | PBM binding z-score [5]: 0.455 | PBM binding z-score [6]: 1.13 | PBM binding z-score [7]: 1.1 | PBM binding z-score [8]: 2.03 | PBM binding z-score [9]: 3.93 | PBM binding z-score [10]: 2.92

ATCGAAAGGTCGAGGTGAGTCTAGAGAAAGGGAA
PBM binding z-score [1]: 4.71 | PBM binding z-score [2]: 3.71 | PBM binding z-score [3]: 0.045 | PBM binding z-score [4]: 2.76 | PBM binding z-score [5]: 0.53 | PBM binding z-score [6]: 4.63 | PBM binding z-score [7]: 3.46 | PBM binding z-score [8]: 3.62 | PBM binding z-score [9]: 1.16 | PBM binding z-score [10]: 2.32

CCTACTGGGCCACGAAAGGTTATTGATTCAGTGA
PBM binding z-score [1]: 0.471 | PBM binding z-score [2]: 1.28 | PBM binding z-score [3]: 0.5 | PBM binding z-score [4]: 1.1 | PBM binding z-score [5]: -0.501 | PBM binding z-score [6]: 2.58 | PBM binding z-score [7]: 2.37 | PBM binding z-score [8]: 2.81 | PBM binding z-score [9]: 0.563 | PBM binding z-score [10]: 1.69

TGAATGAGGTTATAAGATCAGGGAGCGTTGCAAA
PBM binding z-score [1]: 1.22 | PBM binding z-score [2]: 1.19 | PBM binding z-score [3]: -0.626 | PBM binding z-score [4]: 0.707 | PBM binding z-score [5]: -0.471 | PBM binding z-score [6]: 2.63 | PBM binding z-score [7]: 1.63 | PBM binding z-score [8]: 1.91 | PBM binding z-score [9]: 0.643 | PBM binding z-score [10]: 1.55

ACTATTAGTTAACTTAGGGCAACCGATACGACGC
PBM binding z-score [1]: 0.0468 | PBM binding z-score [2]: 1.21 | PBM binding z-score [3]: 0.294 | PBM binding z-score [4]: 0.256 | PBM binding z-score [5]: 0.392 | PBM binding z-score [6]: 0.281 | PBM binding z-score [7]: 1 | PBM binding z-score [8]: 0.361 | PBM binding z-score [9]: 0.616 | PBM binding z-score [10]: 0.282

CCTACTGGGCCATCAGGTAATTGATATCAACGTT
PBM binding z-score [1]: -0.165 | PBM binding z-score [2]: -0.235 | PBM binding z-score [3]: -0.14 | PBM binding z-score [4]: -0.089 | PBM binding z-score [5]: -0.373 | PBM binding z-score [6]: 0.452 | PBM binding z-score [7]: 1.15 | PBM binding z-score [8]: 1.85 | PBM binding z-score [9]: 0.313 | PBM binding z-score [10]: 1.17

CCTTACGGGTAAAGGTTATAGCACGGGTGGTACG
PBM binding z-score [1]: 1.2 | PBM binding z-score [2]: 1.69 | PBM binding z-score [3]: 0.37 | PBM binding z-score [4]: 1.19 | PBM binding z-score [5]: -0.173 | PBM binding z-score [6]: 3.02 | PBM binding z-score [7]: 2.95 | PBM binding z-score [8]: 4.67 | PBM binding z-score [9]: 2.06 | PBM binding z-score [10]: 3.73

CCGACTGGGGCAGAAAGGCTACCATACCATCCGG
PBM binding z-score [1]: -0.561 | PBM binding z-score [2]: -0.818 | PBM binding z-score [3]: -0.431 | PBM binding z-score [4]: -0.869 | PBM binding z-score [5]: -1.41 | PBM binding z-score [6]: -0.338 | PBM binding z-score [7]: 0.703 | PBM binding z-score [8]: -0.0777 | PBM binding z-score [9]: -0.705 | PBM binding z-score [10]: -0.612

CCGAGTAGGTTATGGAGCATTCAGGCAACGGTGA
PBM binding z-score [1]: 0.0328 | PBM binding z-score [2]: 0.259 | PBM binding z-score [3]: 0.125 | PBM binding z-score [4]: 0.219 | PBM binding z-score [5]: -0.185 | PBM binding z-score [6]: 1.01 | PBM binding z-score [7]: 1.36 | PBM binding z-score [8]: 2.08 | PBM binding z-score [9]: 0.32 | PBM binding z-score [10]: 1.46

ATCTCTAGGTAACAGGTTCAGTGAAAGAGAGGAC
PBM binding z-score [1]: 0.507 | PBM binding z-score [2]: 0.677 | PBM binding z-score [3]: 0.529 | PBM binding z-score [4]: 0.67 | PBM binding z-score [5]: 1.09 | PBM binding z-score [6]: 1.8 | PBM binding z-score [7]: 2.61 | PBM binding z-score [8]: 2.9 | PBM binding z-score [9]: 1.5 | PBM binding z-score [10]: 2.78

ATCTCTAGGTAAAAGCTCAGTGAATCCCGAGGAT
PBM binding z-score [1]: -0.219 | PBM binding z-score [2]: -0.28 | PBM binding z-score [3]: -0.281 | PBM binding z-score [4]: -0.514 | PBM binding z-score [5]: 0.446 | PBM binding z-score [6]: 0.485 | PBM binding z-score [7]: 1.13 | PBM binding z-score [8]: 2.55 | PBM binding z-score [9]: 1.27 | PBM binding z-score [10]: 2.35

TCTCGGAGGACACGAAGGTCATAGCTTTCCAGAG
PBM binding z-score [1]: 2.87 | PBM binding z-score [2]: 2.73 | PBM binding z-score [3]: 1.72 | PBM binding z-score [4]: 2.61 | PBM binding z-score [5]: -0.514 | PBM binding z-score [6]: 3.18 | PBM binding z-score [7]: 1.09 | PBM binding z-score [8]: 2.57 | PBM binding z-score [9]: 2.55 | PBM binding z-score [10]: 2.54
